# SMN2 splice enh = enhancers of SMN2 splice variant expression; AID 1458; HEK293 SMN2-luciferase splicing reporter, luminescence, 30-36 h; 210,000 tested, 2.8% active; Potency, µM (top dose mostly 46.1 µM), without a hit: top-dose activity change, positive = activation, hits mostly activators; also: % of control where 0% means no effect; nearly all actives have a fitted effect of over 55% in size
#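 HEK293 cells carry an SMN2 […]–luciferase reporter in which exon 7 inclusion puts luciferase in frame. Cells were plated 10-12 h before compound addition, then incubated 30-36 h at 37C. ONE-Glo luminescence was read; sodium butyrate at 4.5 mM final served as control.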
# Rab9 promoter act = Rab9 promoter activation; Huh7 Rab9 promoter-luciferase reporter, luminescence, 24 h; Potency, µM (highest dose often 9.22 µM), for the others: at the top dose activation, negative = inhibition, usual class: activators; 320,000 tested, 2.8% active; also: % of control where 0% means no effect; nearly all actives have a fitted effect of over 60% in size
#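 Quantitative HTS format; Huh7 Rab9-luciferase reporter cells (1500/well) receive compound 2 h post-plating, incubate 24 h at 37 °C, then get luciferase reagent for 10 min before luminescence reading.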
# ELG1 genotoxic = genotoxicity induction in ELG1-luciferase HEK293T cells | HEK293T ELG1-luciferase reporter, luminescence, 16 h | Potency, µM (highest dose often 46 µM), for inactives: at the highest dose activity change, positive = activation, actives largely listed as activators | 330,000 tested, 1.3% active | AID 504466; also: % of control where 0% means no effect; nearly all actives have a fitted effect of over 60% in size
#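 Genotoxic stress is detected as increased luminescence from luciferase-tagged ELG1 in HEK293T cells, measured with ONE-Glo after a 16 hr treatment at 37 °C.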
# ELG1 DNA repair = inhibitors of ELG1-dependent DNA repair in HEK293T cells | HEK293T ELG1-luciferase reporter, luminescence, 16 h; DNA damage induced by 5-fluorouridine | Potency, µM (titrated, usually from 46.1 µM), for the others: top-dose activity change, negative = inhibition, most hits filed as inhibitors | 330,000 tested, 2.3% active; also: % is scaled to controls: 0 for no effect and ±100 for the full control effect; nearly all actives have a fitted effect of over 55% in size
#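 Quantitative HTS, concentration-response format. 2,000 cells/well co-treated with 5-fluorouridine and compound, 16 hr in 5% CO2 at 37 °C; ONE-Glo luminescence read after 30 min.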
# NPC1 prom act = activates the NPC1 promoter. Huh7 NPC1 promoter luciferase reporter, 24 h. Potency, µM (doses to about 9.22 µM), for the others: at the top dose activation, actives largely listed as activators. 320,000 tested, 2.4% active. AID 485313; also: % of control where 0% means no effect; nearly all actives have a fitted effect of over 60% in size
#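 Quantitative HTS used a cell-based reporter: Huh7 cells stably bearing the NPC1 promoter upstream of luciferase were treated with compounds for 24 h, and promoter activation was read as luminescence.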
# FLuc modulator = firefly luciferase modulation, counter-screen for miR-21 project; P08659; purified FLuc, Km substrates, luminescence inhibition; Potency, µM (highest dose often 57.5 µM), inactives show at the top dose activity change, negative = inhibition, actives largely listed as inhibitors; 360,000 tested, 6.9% active; AID 588342;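 also: plate controls were vehicle for no effect and reference inhibitor for full effect; nearly all actives have a fitted effect of over 55% in size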
# Target sequence (P08659 whole entry, looked up): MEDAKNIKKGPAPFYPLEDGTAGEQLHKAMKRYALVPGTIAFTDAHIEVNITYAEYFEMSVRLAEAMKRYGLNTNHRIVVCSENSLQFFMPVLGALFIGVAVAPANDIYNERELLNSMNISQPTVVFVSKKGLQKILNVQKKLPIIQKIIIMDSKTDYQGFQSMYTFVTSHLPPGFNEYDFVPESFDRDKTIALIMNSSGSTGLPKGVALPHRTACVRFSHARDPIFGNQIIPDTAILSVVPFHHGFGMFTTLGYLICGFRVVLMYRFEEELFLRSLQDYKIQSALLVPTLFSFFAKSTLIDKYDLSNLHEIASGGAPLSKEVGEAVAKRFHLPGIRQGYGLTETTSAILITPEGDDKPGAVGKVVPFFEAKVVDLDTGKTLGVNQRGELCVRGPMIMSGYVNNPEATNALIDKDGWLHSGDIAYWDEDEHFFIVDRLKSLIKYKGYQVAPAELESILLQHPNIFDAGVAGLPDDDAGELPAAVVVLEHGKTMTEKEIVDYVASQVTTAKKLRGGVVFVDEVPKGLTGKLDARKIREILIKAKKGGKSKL
#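 Biochemical qHTS of compounds, final roughly 60 µM downward over six points, against 10 nM purified firefly luciferase using Km concentrations of substrates (10 uM D-luciferin, 10 uM ATP) in Tris acetate pH 7.5 buffer; luminescence output.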
# An asterisk follows results filed as active; ? = inconclusive; / = no result shown; [ ] = dose if it differs, or a comment. Sampled rows, rich in hits. Any-hit rate of the full collection: about 9.4%. Calls follow the shape of the dose curve; as a rule, active = well fitted curve in the direction sought with a large enough effect; inconclusive = small, poorly fitted or top-dose-only effect, or another doubt; inactive = no such curve, though single readings can be large; an effect the other way counts as inactive or inconclusive. Potency is read from the fitted curve at half-maximal effect.
SMILES,SMN2 splice enh,Rab9 promoter act,ELG1 genotoxic,ELG1 DNA repair,NPC1 prom act,FLuc modulator
CCOc1ccc(-c2nnc(SCC(=O)N3CCNC3=O)o2)cc1,/,2µM*,?,?,2µM*,5.4µM*
Cc1ccc(/C=N\NC(=O)c2ccc3c(c2)OCO3)o1,/,?,?,0%,?,24µM*
Cc1ccc(C)c(CN2C(=O)c3ccccc3S(=O)c3ccc(C(=O)N4CCCCC4)cc32)c1 (stereo not drawn),-31%,/,/,/,/,2%
COc1ccc(C(=O)/C=C/c2ccc(N(C)C)cc2)c(OC)c1,/,-2%,?,13%,-7%,11µM*
Oc1ccc2ccccc2c1/C=N/Nc1ccccc1,?,0%,?,?,0%,6µM*
CC(C)c1ccc(S(=O)(=O)NCc2nc3cccnc3n2Cc2ccc(F)cc2)cc1,/,/,/,/,/,0%
CC(=O)C1=C(c2ccccc2)N(C(C)=O)n2c(nnc2C2CCCCC2)S1,/,/,/,/,/,2%
Cc1ccc(C)c(OCc2nnc(N)s2)c1,12%,-2%,0%,?,0%,-16%
CCOC(=O)c1csc(NC(=O)c2ccc(OCC)cc2)n1,-39%,?,-6%,?,11%,6.7µM*
COc1cc2ccccc2cc1C(=O)Nc1cccnc1,13µM*,?,8.2µM*,?,?,11µM*
Cc1[nH]c2ccccc2c1C(=O)/C=C\c1ccccc1Cl,?,?,?,?,?,6µM*
COc1ccc(Br)c(-c2nnc(CS(=O)(=O)c3ccccc3)o2)c1,/,2.8µM*,?,?,?,19µM*
COc1ccc(CNC(=O)c2cnc3sc(N4CCCCCC4)nn3c2=O)cc1,/,/,/,/,/,3%
Fc1cccc2sc(Nc3nc4ccccc4s3)nc12,10µM*,?,?,?,?,?
COc1ccc(-c2nnc(SC(C)C(=O)Nc3ccc4c(c3)OCCO4)o2)cc1 (stereo not drawn),18µM*,?,5.8µM*,?,18%,?
Cc1cccc(NC(=O)C(=O)NCC2CCCO2)c1 (stereo not drawn),/,0.71µM*,?,?,2.5µM*,21µM*
COc1ccccc1NC(=O)CSc1nc2ccccc2c2nc(-c3ccccc3)nn12,/,/,/,/,/,-2%
O=C(Nc1ccc(-c2ccccc2)cc1)c1ccccc1,/,-2%,-2%,0%,-3%,-1%
O=C(NCc1ccccn1)Nc1cccc(NC(=O)NCc2ccccn2)c1,?,2%,?,?,-4%,?
COc1cccc(N2CCN(C(=O)c3ccc(CS(=O)Cc4ccccc4Cl)o3)CC2)c1 (stereo not drawn),/,-8%,-14%,?,-3%,-4%
Cc1ccc(C)c(S(=O)(=O)n2nc(C)c(S(=O)(=O)N3CCCCCC3)c2C)c1,/,/,/,/,/,-16%
CC(C)Oc1ccc(CNC(=O)C2COc3ccccc3C2)cc1 (stereo not drawn),/,/,/,/,/,-10%
CN1CCN(c2nc3c(c(=O)n(C)c(=O)n3C)n2C)CC1,-5%[9.22 µM],/,/,/,/,/
CCc1ccc(CN(C)C(=O)c2cc(COc3ccc(OC)cc3Cl)on2)nc1,/,?,?,?,3.2µM*,15µM*
COc1ccc(CN2CCN(C(=O)c3ccc(S(=O)(=O)N4CCCCCC4)cc3)CC2)cc1,/,-25%,-1%,10µM*,-19%,6%
O=C(CN1C(=O)CCc2cc(S(=O)(=O)N3CCOCC3)ccc21)NCc1ccc(F)cc1,/,/,/,/,/,-4%
COc1cc(C(=O)Nc2nc(OC)c(-c3ccccc3)c(OC)n2)cc(OC)c1OC,-1%,-1%,-15%,9.2µM*,-2%,3%
COc1ccc(C2C(C(C)=O)=C(O)C(=O)N2c2nccs2)cc1OC (stereo not drawn),4%,2%,1%,4%,1%,3%

# Screening data (PubChem)
